PubChem BioAssay (Tox21)
Results filed as inconclusive are left out. Entries that show only a call come without a potency. Calls of active or inactive are those of the source. Unless noted, the call rests on the fitted dose curve; in most records, active means well fitted curve in the direction sought with a large enough effect in the repeat runs; inconclusive means weak or mixed curves; inactive means no such curve, though single readings can be large; an effect the other way counts as inactive or inconclusive.

How the values were obtained:
[1] = qHTS assay to identify small molecule antagonists of the estrogen receptor alpha (ER-alpha) signaling pathway using the BG1 cell line in the presence of 0.1 nM 17-beta-estradiol - cell viability counter screen (AID 1259241); further: nearly all actives have a fitted effect of over 40% in size; further: potency means the concentration at half of the fitted maximal effect
Procedure, shortened: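 CellTiter-Fluor read (30 min, 37C) on ER-alpha/ERE-luc VM7Luc4E2 cells; 22 hr compound treatment; agonist 0.1 nM E2 final; same-well multiplex.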

[2] = qHTS assay to identify small molecule antagonists of the androgen receptor (AR) signaling pathway using the MDA cell line in the presence of 0.5 nM R1881 - cell viability counter screen (AID 1259242); further: nearly all actives have a fitted effect of over 45% in size; further: potency means the concentration at half of the fitted maximal effect
Procedure, shortened: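 qHTS format. MDA-kb2 (MMTV-luc, AR/GR responsive) + cpd + 0.5 nM R1881 final, 16 hr 37C/0% CO2 → CellTiter-Fluor 30 min → fluorescence intensity.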

[3] = target: Estrogen receptor (Homo sapiens) (UniProt P03372); assay: qHTS assay to identify small molecule antagonists of the estrogen receptor alpha (ER-alpha) signaling pathway using the BG1 cell line in the presence of 0.1 nM 17-beta-estradiol (AID 1259244); further: nearly all actives have a fitted effect of over 50% in size; further: potency means the concentration at half of the fitted maximal effect
Procedure, shortened: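 Reporter is a stably transfected luciferase under four estrogen responsive elements in VM7Luc4E2 cells expressing native full-length ER-alpha; inhibition of 0.1 nM (final) 17beta-estradiol-driven signal over 22 h is read by luminescence.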

[4] = qHTS assay to identify small molecule phospholipidosis (PLD) inducers (AID 1259344; active means well fitted curve in the direction sought with a large enough effect; an effect the other way counts as inactive or inconclusive)
Procedure, shortened: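 After 4 h attachment on collagen I, HepG2 cells were dosed with compound alongside LipidTOX Red, kept 24 h at 37 C, fixed, and imaged for lamellar phospholipid pits.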

[5] = qHTS assay to identify small molecule HDAC inhibitors (AID 1259364); further: potency means the concentration at half of the fitted maximal effect;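 further: wild-type HCT-116 cells with endogenous class I/II HDAC activity; nearly all actives have a fitted effect of over 45% in size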
Procedure, shortened: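 Quantitative high-throughput format: overnight-seeded HCT-116 cells got compounds for 2 hr at 37C; HDAC-Glo I/II reagent added, 30 min RT, luminescence measured.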

[6] = qHTS assay to identify small molecule HDAC inhibitors - cell viability counter screen (AID 1259365); further: nearly all actives have a fitted effect of over 50% in size; further: potency means the concentration at half of the fitted maximal effect
Procedure, shortened: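 To flag cytotoxic hits, 1,500 wild-type HCT-116 cells per well, plated the day before, receive test compounds for 2hr at 37 C before CellTiter-Glo reagent and a luminescence read.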

[7] = qHTS assay to identify small molecule agonists of the sonic hedgehog signaling (Shh) pathway - cell viability counter screen (AID 1259366); further: nearly all actives have a fitted effect of over 50% in size; further: potency means the concentration at half of the fitted maximal effect
Procedure, shortened: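 Fluorescence from CellTiter-Fluor reports live cells in this counter screen. NIH/3T3-derived Gli1-Luc reporter cells receive test compounds for 24hr at 37C; reagent goes in at 23hr.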

[8] = qHTS assay to identify small molecule antagonists of the sonic hedgehog signaling (Shh) pathway - cell viability counter screen (AID 1259367); further: nearly all actives have a fitted effect of over 55% in size; further: potency means the concentration at half of the fitted maximal effect
Procedure, shortened: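 Conditioned medium drove Shh signaling in 3T3 Gli1-Luc cells exposed to compounds at 37C and 5% CO2. Viability was determined from CellTiter-Fluor fluorescence, with reagent incubated 1 hr after 23 hr of treatment.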

[9] = qHTS assay to identify small molecule agonists of the sonic hedgehog signaling (Shh) pathway (AID 1259368; calls by dose curve;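 further: NIH/3T3-derived 3T3Gli1-Luc cells carrying a stable Gli1-driven firefly luciferase reporter; series mostly up to about 92 µM; nearly all actives have a fitted effect of over 15% in size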)
Procedure, shortened: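 Quantitative high-throughput format using a Gli1-driven firefly luciferase reporter line derived from NIH/3T3 cells. After a 24 hr compound treatment at 37 C and 5% CO2, luminescence reported Gli1 response element activity.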

[10] = target: Estrogen receptor beta (Homo sapiens) (UniProt Q92731); assay: qHTS assay to identify small molecule agonists of the estrogen receptor beta (ER-beta) signaling pathway (AID 1259377; active means well fitted activation curve with a large enough effect in the signal ratio in the repeat runs, not every such curve was filed as active; the % refers to the signal ratio)
Procedure, shortened: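 Screening used GripTite ER-beta-UAS-bla cells held in 2% charcoal-stripped FBS medium. After overnight (16 hr) compound incubation at 37C, beta-lactamase activity was detected with a FRET substrate by fluorescence.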

[11] = qHTS assay to identify small molecule agonists of the androgen receptor (AR) signaling pathway in the presence of an antagonist - cell viability counter screen (AID 1259379); further: nearly all actives have a fitted effect of over 25% in size; further: potency means the concentration at half of the fitted maximal effect
Procedure, shortened: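 Nilutamide-containing (3.0uM final) MDA-kb2 cultures, 3,000 cells/well, were treated with compounds across 15 concentrations. After 16 hr at 37C with no CO2, cell viability was determined by CellTiter-Fluor fluorescence in the luciferase assay wells.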

[12] = qHTS assay to identify small molecule agonists of the estrogen receptor beta (ER-beta) signaling pathway - cell viability counter screen (AID 1259380); further: nearly all actives have a fitted effect of over 30% in size; further: potency means the concentration at half of the fitted maximal effect
Procedure, shortened: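 Steps: plate ER-beta-UAS-bla HEK293T cells, rest 6 hr; add compounds in DMSO; incubate 16 hr at 37C, 5% CO2; add FRET substrate 2 hr; add CellTiter-Glo, wait 30 min at room temperature; read luminescence.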

[13] = qHTS assay to identify small molecule agonists or antagonists of the thyroid stimulating hormone receptor (TSHR) signaling pathway - wild type cell line counter screen (AID 1259384; calls by dose curve)
Procedure, shortened: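 Wild-type HEK293 cells were plated 18 h at 37 C/5% CO2, pin-dosed with compound plus Ro20-1724 medium, held 30 min at room temperature, then given cAMP-d2 and anti-cAMP-cryptate; fluorescence was read after 1 h. Fifteen concentrations, triplicate.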

[14] = qHTS assay to identify small molecule antagonists of the sonic hedgehog signaling (Shh) pathway (AID 1259369; calls by dose curve; further: nearly all actives have a fitted effect of over 45% in size; further: potency means the concentration at half of the fitted maximal effect)
Procedure, shortened: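 Stable Gli1-Luc reporter NIH/3T3 clone; quantitative HTS in stimulated mode with conditioned medium. Luminescence measured after 24hr compound treatment at 37 C.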

[15] = qHTS assay to identify small molecule antagonists of the estrogen receptor beta (ER-beta) signaling pathway - cell viability counter screen (AID 1259382); further: nearly all actives have a fitted effect of over 55% in size; further: potency means the concentration at half of the fitted maximal effect
Procedure, shortened: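 Viability is scored by CellTiter-Glo luminescence (30 min, room temperature) in ER-beta-UAS-bla HEK293T wells already read for reporter fluorescence. Compound exposure lasts 16 hr at 37C alongside 1nM 17-beta-estradiol in charcoal-stripped serum medium.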

[16] = target: Estrogen receptor (Homo sapiens) (UniProt P03372); assay: qHTS assay to identify small molecule agonists of the estrogen receptor alpha (ER-alpha) signaling pathway in the presence of an antagonist (AID 1259383; calls by dose curve; further: top concentration of the series differs between compounds; nearly all actives have a fitted effect of over 15% in size)
Procedure, shortened: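 Readout was ERE-driven luciferase luminescence in VM7Luc4E2 cells, which express full-length ER-alpha endogenously. Compounds were tested at 15 concentrations for 22hr alongside 10.0nM ICI-182,780 (final concentration).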

[17] = target: Estrogen receptor beta (Homo sapiens) (UniProt Q92731); assay: qHTS assay to identify small molecule antagonists of the estrogen receptor beta (ER-beta) signaling pathway (AID 1259378; active means well fitted inhibition curve with a large enough effect in the signal ratio in the repeat runs, not every such curve was filed as active; the % refers to the signal ratio; further: potency means the concentration at half of the fitted maximal effect)
Procedure, shortened: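 ER-beta-UAS-bla HEK293T (GripTite) cells in 2% charcoal-stripped FBS medium were preincubated 6 hr at 37C, dosed with compound, then stimulated with 1 nM E2 (final) for 16 hr; beta-lactamase reporter read by B/G FRET fluorescence after 2 hr substrate loading.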

[18] = target: Thyrotropin receptor (Homo sapiens) (UniProt P16473); assay: qHTS assay to identify small molecule antagonists of the thyroid stimulating hormone receptor (TSHR) signaling pathway (AID 1259385; calls by dose curve; further: nearly all actives have a fitted effect of over 20% in size)
Procedure, shortened: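 TSHR-HEK293 cells were plated and held 18 h at 37C/5% CO2, then given compound plus Ro20-1724 and stimulated with TSH at 1.5 ng/mL final. After 30 min at room temperature, cAMP was detected with cAMP-d2/anti-cAMP-cryptate (1 h) by fluorescence.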

[19] = target: Androgen receptor (Homo sapiens) (UniProt P10275); assay: qHTS assay to identify small molecule agonists of the androgen receptor (AR) signaling pathway in the presence of an antagonist (AID 1259381; calls by dose curve; further: nearly all actives have a fitted effect of over 15% in size)
Procedure, shortened: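 Reporter-gene luminescence from MDA-kb2 cells exposed 16hr at 37C (0% CO2) to 15-point compound titrations with 3.0uM final nilutamide as AR antagonist.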

Estrogen receptor (Homo sapiens), sequence (P03372 whole entry, looked up): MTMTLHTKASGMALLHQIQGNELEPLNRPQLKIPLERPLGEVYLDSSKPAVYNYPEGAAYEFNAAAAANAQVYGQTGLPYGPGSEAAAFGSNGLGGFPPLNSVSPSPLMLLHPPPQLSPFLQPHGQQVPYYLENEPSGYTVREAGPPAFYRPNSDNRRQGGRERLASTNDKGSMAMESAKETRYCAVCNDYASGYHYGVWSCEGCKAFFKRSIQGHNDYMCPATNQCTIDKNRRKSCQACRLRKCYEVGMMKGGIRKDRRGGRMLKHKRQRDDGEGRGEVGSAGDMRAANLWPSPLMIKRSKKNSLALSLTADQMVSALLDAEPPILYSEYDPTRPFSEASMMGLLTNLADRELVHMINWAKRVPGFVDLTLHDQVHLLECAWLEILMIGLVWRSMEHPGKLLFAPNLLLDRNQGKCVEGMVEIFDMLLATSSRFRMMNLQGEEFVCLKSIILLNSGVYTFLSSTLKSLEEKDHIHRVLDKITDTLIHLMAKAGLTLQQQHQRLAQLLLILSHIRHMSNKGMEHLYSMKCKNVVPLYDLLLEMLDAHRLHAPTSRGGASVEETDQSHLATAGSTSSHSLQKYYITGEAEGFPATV
Estrogen receptor beta (Homo sapiens), sequence (Q92731 whole entry, looked up): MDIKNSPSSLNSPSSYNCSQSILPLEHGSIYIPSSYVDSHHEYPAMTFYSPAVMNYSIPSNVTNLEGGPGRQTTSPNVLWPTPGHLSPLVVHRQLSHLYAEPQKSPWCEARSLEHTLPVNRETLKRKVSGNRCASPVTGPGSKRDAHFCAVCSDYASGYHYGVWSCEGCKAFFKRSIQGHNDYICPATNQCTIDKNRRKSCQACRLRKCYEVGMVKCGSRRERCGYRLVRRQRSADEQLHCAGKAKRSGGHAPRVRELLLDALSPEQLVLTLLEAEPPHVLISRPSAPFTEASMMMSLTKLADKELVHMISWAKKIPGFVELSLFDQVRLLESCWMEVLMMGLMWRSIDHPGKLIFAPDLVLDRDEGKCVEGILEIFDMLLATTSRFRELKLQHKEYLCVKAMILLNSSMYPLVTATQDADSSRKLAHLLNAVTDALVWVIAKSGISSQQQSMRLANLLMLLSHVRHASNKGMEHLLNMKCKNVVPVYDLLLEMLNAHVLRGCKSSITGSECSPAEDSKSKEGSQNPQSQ
Thyrotropin receptor (Homo sapiens), sequence (P16473 whole entry, looked up): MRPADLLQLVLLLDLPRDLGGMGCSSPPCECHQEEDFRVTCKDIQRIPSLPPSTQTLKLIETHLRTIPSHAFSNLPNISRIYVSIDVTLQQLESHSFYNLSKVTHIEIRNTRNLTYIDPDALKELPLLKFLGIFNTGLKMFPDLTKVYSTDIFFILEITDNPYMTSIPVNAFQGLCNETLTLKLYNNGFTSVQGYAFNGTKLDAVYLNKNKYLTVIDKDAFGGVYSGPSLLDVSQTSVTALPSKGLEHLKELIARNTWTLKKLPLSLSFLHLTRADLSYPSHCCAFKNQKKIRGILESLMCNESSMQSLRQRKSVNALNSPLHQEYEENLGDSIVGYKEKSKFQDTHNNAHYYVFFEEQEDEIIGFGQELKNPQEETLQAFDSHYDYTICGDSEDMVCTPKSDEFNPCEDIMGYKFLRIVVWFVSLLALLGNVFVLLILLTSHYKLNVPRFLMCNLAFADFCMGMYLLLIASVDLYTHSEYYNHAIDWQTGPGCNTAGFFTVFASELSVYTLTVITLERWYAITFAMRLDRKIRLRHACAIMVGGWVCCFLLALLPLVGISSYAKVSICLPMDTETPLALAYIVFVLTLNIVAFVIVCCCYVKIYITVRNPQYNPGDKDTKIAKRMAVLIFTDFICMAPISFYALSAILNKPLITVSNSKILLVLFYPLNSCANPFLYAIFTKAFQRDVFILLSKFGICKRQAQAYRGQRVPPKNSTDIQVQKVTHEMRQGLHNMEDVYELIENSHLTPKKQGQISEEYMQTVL
Androgen receptor (Homo sapiens), sequence (P10275 whole entry, looked up): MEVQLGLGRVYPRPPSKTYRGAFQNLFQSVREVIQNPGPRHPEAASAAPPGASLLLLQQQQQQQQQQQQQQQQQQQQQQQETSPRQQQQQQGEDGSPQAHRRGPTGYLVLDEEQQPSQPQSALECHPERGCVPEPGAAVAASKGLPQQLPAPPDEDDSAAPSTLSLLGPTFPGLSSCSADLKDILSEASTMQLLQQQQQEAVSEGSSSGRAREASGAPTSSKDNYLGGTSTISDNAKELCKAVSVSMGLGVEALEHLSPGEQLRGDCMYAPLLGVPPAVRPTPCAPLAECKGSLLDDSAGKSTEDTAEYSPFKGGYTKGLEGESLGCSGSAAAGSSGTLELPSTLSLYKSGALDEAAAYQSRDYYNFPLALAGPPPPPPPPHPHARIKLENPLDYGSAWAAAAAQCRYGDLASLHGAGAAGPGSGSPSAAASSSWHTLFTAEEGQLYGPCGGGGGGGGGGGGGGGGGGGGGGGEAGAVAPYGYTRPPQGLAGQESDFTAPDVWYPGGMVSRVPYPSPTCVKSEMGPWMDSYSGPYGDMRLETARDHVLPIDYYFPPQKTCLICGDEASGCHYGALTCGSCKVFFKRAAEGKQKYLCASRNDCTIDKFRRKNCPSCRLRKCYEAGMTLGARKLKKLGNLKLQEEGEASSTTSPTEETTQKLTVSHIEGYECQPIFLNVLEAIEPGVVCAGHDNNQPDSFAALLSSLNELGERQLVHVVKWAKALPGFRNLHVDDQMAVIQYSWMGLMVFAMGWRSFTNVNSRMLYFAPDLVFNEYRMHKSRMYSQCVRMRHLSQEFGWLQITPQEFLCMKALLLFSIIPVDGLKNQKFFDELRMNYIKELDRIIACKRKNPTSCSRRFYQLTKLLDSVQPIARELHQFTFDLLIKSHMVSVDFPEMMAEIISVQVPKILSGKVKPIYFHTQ

Structure (SMILES) | Potency [1] | Potency [2] | Potency [3] | Potency [4] | Potency [5] | Potency [6] | Potency [7] | Potency [8] | Potency [9] | Potency [10] | Potency [11] | Potency [12] | outcome [13] | Potency [14] | Potency [15] | Potency [16] | Potency [17] | Potency [18] | Potency [19]
N/C(=N\N=C\c1ccc(Cl)cc1)N/N=C/c1ccc(Cl)cc1 | inactive | inactive | inactive | inactive | inactive | inactive | inactive | inactive | inactive | inactive | 29.8 µM (active) | 29.8 µM (active) | inactive |  |  |  |  |  | 
Cc1cccc(CN2CCN(C(c3ccccc3)c3ccc(Cl)cc3)CC2)c1 (centres undefined) | inactive | inactive | inactive | inactive | inactive | inactive | inactive | inactive | inactive | inactive | inactive | inactive | inactive | inactive | inactive | inactive |  |  | 
CC(C)(C)NC(=O)[C@@H]1C[C@@H]2CCCC[C@@H]2CN1C[C@@H](O)[C@H](Cc1ccccc1)NC(=O)[C@H](CC(N)=O)NC(=O)c1ccc2ccccc2n1 | 27.7 µM (active) | 61.9 µM (active) | 61.9 µM (active) | inactive | inactive | inactive | 9.82 µM (active) |  | inactive |  | 61.9 µM (active) | 55.2 µM (active) | inactive | 24.7 µM (active) | 61.9 µM (active) | inactive | 17.5 µM (active) | inactive | 
Cc1cccc(S(=O)(=O)O)c1C | inactive | inactive | inactive |  | inactive | inactive | inactive | inactive | inactive | inactive |  | inactive | inactive |  | inactive | inactive | inactive | inactive | 
c1cc(C(c2ccc(OCC3CO3)cc2)c2ccc(OCC3CO3)cc2)ccc1OCC1CO1 (centres undefined) | inactive | inactive | inactive |  | inactive | inactive | 61.1 µM (active) |  | inactive |  |  |  |  | 54.5 µM (active) | inactive | inactive |  |  | inactive
CCCCCCCCCCCC[N+](C)(C)CCCCCCCCCCCC | 54.5 µM (active) | 27.3 µM (active) | 30.6 µM (active) |  | inactive | 54.5 µM (active) | 24.3 µM (active) | 27.3 µM (active) | inactive |  |  | 21.7 µM (active) | inactive |  | 21.7 µM (active) | inactive |  | inactive | 
CC(=O)OCC(C)OC(C)=O (centres undefined) | inactive | inactive | inactive |  | inactive |  | inactive | inactive | inactive | inactive | inactive | inactive | inactive | 68.6 µM (active) | inactive | inactive | inactive | inactive | 
O=[N+]([O-])c1ccccc1Nc1ccccc1 | inactive | inactive | inactive |  | inactive |  | inactive | inactive | inactive | inactive |  | inactive |  | inactive | inactive | inactive | inactive |  | 
O=Cc1cc(O)ccc1Br | inactive | inactive | inactive |  |  | inactive |  | inactive | inactive | inactive | inactive | inactive |  | inactive | inactive | inactive |  | inactive | 
CCCC(C)c1ccccc1O (centres undefined) | inactive | inactive | inactive |  | inactive | inactive |  |  | inactive | inactive | inactive | inactive |  |  | inactive | inactive | inactive | inactive | 
COc1cc(/C=C/C(=O)O[C@H]2CC[C@]34C[C@]35CC[C@]3(C)[C@@H]([C@H](C)CCC=C(C)C)CC[C@@]3(C)[C@@H]5CC[C@H]4C2(C)C)ccc1O | inactive | inactive |  | inactive | inactive | inactive | inactive | inactive | inactive |  | inactive | inactive |  | inactive | inactive |  |  |  | 
Cc1c(C)c2c(c(C)c1OC(=O)CCC(=O)O)CC[C@@](C)(CCC[C@H](C)CCC[C@H](C)CCCC(C)C)O2 | inactive | inactive |  | inactive | inactive | inactive | inactive | inactive | inactive |  | 27.6 µM (active) | 1.95 µM (active) | inactive | inactive |  |  |  | inactive | 
O=c1cccccc1O | inactive | inactive | inactive |  | inactive |  | 55.5 µM (active) | 62.3 µM (active) | inactive | inactive | inactive |  | inactive | 24.8 µM (active) |  |  | inactive | inactive | 
Clc1ccc2cc3ccccc3cc2c1 | inactive | inactive | inactive |  | 54.4 µM (active) |  | inactive | inactive | inactive |  | inactive | inactive |  | inactive | inactive | inactive |  |  | inactive
CCC(N)(CO)CO | inactive | inactive | inactive |  | inactive | inactive | inactive | inactive | inactive | inactive | inactive | inactive |  |  | inactive | inactive | inactive |  | 
CCOC(=O)/C=C(C)/C=C/C=C(C)/C=C/c1c(C)cc(OC)c(C)c1C | inactive | inactive |  | inactive | inactive | inactive | inactive | inactive | inactive |  | inactive | inactive | inactive | inactive | inactive | inactive |  | inactive | 
